Shiga inhibitor = Shiga toxin inhibition | Vero cells, Shiga toxin protein synthesis inhibition reporter | inhibition, % at 38.7 µM | AID 2315 | 290,000 tested, 9.2% active; in the data active means inhibition mostly above about 28%, no sharp cut-off; inactive means mostly below about 43%; further: 0% is about no effect
HCMV inh = blocks human cytomegalovirus replication. HFF cells, HCMV-luciferase reporter, 72 h; hits give low values. 410,000 tested, 4.5% active. activity change, negative = inhibition, % at 57.5 µM; in the data active means activity change below about -60%; inconclusive means no clear call, values can overlap the other calls; inactive means above about -39%; further: on the % scale 0 is the no-effect control and ±100 the full control effect
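After 16 h attachment at 37C, HFF cells received test compound and HCMV-luciferase (1 PFU/cell); reporter luminescence read 72 h later, data normalized against buffer-only and known inhibitor Salinomycin.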
Cycloheximide cs = affects cycloheximide protein synthesis inhibition readout, counter-screen | cell reporter, cycloheximide protein synthesis inhibition counterscreen | max response, % | 300,000 tested, 12% active; in the data active means max response mostly above about 13%, no sharp cut-off; inactive means mostly below about 14%; further: read at 38.3 µM for the half of the compounds with a filed dose; 0% is about no effect
Pf growth 96h = P. falciparum growth inhibition at 96 hour, primary screen for plastid delayed-death inhibitors; Potency, µM (highest dose often 28.7 µM), for the others: top-dose activity change, negative = inhibition, hits mostly inhibitors; P. falciparum luciferase reporter growth, 96 h; AID 504834; 320,000 tested, 6.9% active; further: potency means the concentration at half of the fitted maximal effect; on the % scale 0 is the no-effect control and ±100 the full control effect
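96 h incubation, 37 C, 5% CO2, of luciferase-reporter P. falciparum-infected RBCs (2% hematocrit, 0.05% parasitemia final) with test compounds; endpoint luminescence.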
HCV inh = blocks hepatitis C virus. Potency, µM (highest dose often 41.8 µM), without a hit: at the highest dose activity change, negative = inhibition, actives largely listed as inhibitors. 340,000 tested, 3.4% active. Huh7.5.1 HCVcc-Cre infection, luciferase reporter, 44 h; further: potency means the concentration at half of the fitted maximal effect; on the % scale 0 is the no-effect control and ±100 the full control effect
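Whole-lifecycle infectious HCVcc-Cre system; cells 1,000/well, compound then virus (~0.5 moi) added 4 h after plating, 44 h culture. Luciferase read 15 sec following 15 min substrate incubation, room temp.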
Pf growth 48h = P. falciparum growth inhibition at 48 hours (one generation); Potency, µM (titrated, usually from 28.7 µM), for the others: at the highest dose activity change, negative = inhibition, usual class: inhibitors; P. falciparum luciferase growth in erythrocytes, 48 h; 310,000 tested, 5.9% active; further: potency means the concentration at half of the fitted maximal effect; on the % scale 0 is the no-effect control and ±100 the full control effect
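Cell-based growth assay: transgenic P. falciparum expressing firefly luciferase, cultured in red cells within RPMI 1640 containing 0.5% w/v Albumax, 24 mM bicarbonate and gentamycin. A drop in luciferase activity indicates inhibition.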
* hit, by the source's call; ? = inconclusive; / = no result given; [ ] = another dose, or the depositor's remark. Compounds with a hit are over-represented: about 21% of the library has one in this group of screens. Unless noted, the call rests on the fitted dose curve; in most records, active means well fitted inhibition curve with a large enough effect; inconclusive means small, poorly fitted or top-dose-only effect, or another doubt; inactive means no such curve, though single readings can be large or run the other way.

SMILES	Shiga inhibitor	HCMV inh	Cycloheximide cs	Pf growth 96h	HCV inh	Pf growth 48h
CC(=O)Nc1ccc(SCC(=O)Nc2sccc2C#N)cc1	62.9*	0.0	33.2*	55.9%	3.3%	46.4%
CCCN1CCN(C(=O)c2ccccc2-c2nc3ccccc3s2)CC1	-15.2	-4.9	-1.2	-16.0%	?	-3.0%
CCSc1nc2cc(OC)c(OC)cc2c(=O)n1CCc1ccccc1	-27.2	?	-4.6	?	?	/
OC(CNCc1ccccc1F)COc1cccc2ccccc12 (stereo unspecified)	-7.5	9.1	-6.7	?	-10.4%	?
CCOC(=O)Cn1nc(/C=C/c2ccc(C(C)C)cc2)ccc1=O	33.2	64.7	9.7*	72.7%	-12.2%	99.3%
COc1cc(C2C=C(C34CC5CC(CC(C5)C3)C4)NC(=S)N2)cc(OC)c1OC (stereo unspecified)	-9.2	-28.2	2.4	1.04µM*	-25.0%	/
CCOC(=O)c1c(N)sc(C(N)=O)c1C	-1.3	-3.1	-2.6	0.0%	10.6%	14.3%
O=C(Cc1ccccc1)NNC(=O)Nc1ccc(Cl)c(Cl)c1	-11.7	?	-2.1	28.7%	-11.9%	19.9%
COc1ccc(C(=O)C2CCCN(Cc3cccn3-c3ccccn3)C2)cc1F (stereo unspecified)	-13.6	-25.6	1.6	-10.9%	-18.3%	9.28µM*
Cc1cccc(S(=O)(=O)Nc2cc(Cl)ccc2N2CCOCC2)c1	/	-3.2	/	/	8.2%	/
Cc1ccc2c(C)c(C(=O)N(C)C(C)c3ccncn3)oc2c1C (stereo unspecified)	54.5*	109.6	12.9*	7.5%	-26.3%	0.0%
COc1cccc(C(=O)C2CCCN(Cc3cccn3-c3ccccn3)C2)c1 (stereo unspecified)	-4.6	-63.5*	-2.0	-29.4%	-25.3%	-150.8%
Cc1ccc(NC(=O)CSCC(=O)Nc2cccc(S(=O)(=O)N3CCCCCC3)c2)cc1	/	-38.8	/	?	12.6µM*	?
CCCCOC(=O)c1cc(=O)[nH]c2ccccc12	12.0	/	11.2*	11.7µM*	5.7%	5.6%
N#Cc1cc2c(nc1SCc1ccccc1)CCC2	-28.6	-12.7	1.2	1.6%	-6.2%	29.8%
NS(=O)(=O)c1ccc(NC(=O)N2c3ccccc3Sc3ccccc32)cc1	-9.9	-63.5*	-2.5	2.33µM*	-6.0%	?
CC(C)Nc1nnc(SC(C)C(=O)NCc2ccc3c(c2)OCO3)s1 (stereo unspecified)	5.5	-20.7	2.0	-38.4%[5.75 µM]	3.7%	?
CCc1nc2ccc(C(=O)NCCN3CCOCC3)cn2c1N(CC)CCOC	/	16.5	/	/	/	/
CC(=O)Nc1ccc(NS(=O)(=O)c2ccc(Cl)c(C(=O)O)c2)cc1	4.7	-9.8	-3.3	40.3%	1.5%	-7.6%
O=C(Cn1cc2c(n1)CCCCC2)N1CCCCC1	38.1	82.6	17.9*	12.1%	22.6%	36.1%
CN1CCC(OC(=O)COc2ccc(F)cc2)CC1	15.3	20.3	4.7	?	30.0%	2.1%
Cc1ccc(C)c(N2CCN(C(=O)C3CCN(c4nc(-c5ccc(C(C)C)cc5)no4)CC3)CC2)c1	/	-63.2*	/	/	/	/
COc1ccc(CNS(=O)(=O)c2ccc(F)c(C(=O)Nc3ccc(OC)cc3)c2)cc1	-2.5	-37.1	-0.9	?	-9.1%	-4.1%
CCCCc1c(Cc2ccccc2)ncn1CCc1ccccc1OC	/	-76.5*	/	/	/	/
Cc1cccc(N(CC(O)CON=C2c3ccccc3-c3ccccc32)S(C)(=O)=O)c1 (stereo unspecified)	-15.9	?	1.2	13.1µM*	?	/
SMILES	Shiga inhibitor	HCMV inh	Cycloheximide cs	Pf growth 96h	HCV inh	Pf growth 48h
Cc1ccc(NC(=O)C(=O)c2cc(C)n(-c3ccc(F)cc3)c2C)cc1C	/	25.7	/	/	/	/
COc1ccc(O[C@H]2C=C[C@@H](c3ccccc3)O[C@@H]2CO/N=C(\C)CCN2CCCCc3nc(C)c(C)cc32)cc1	44.6	39.9	4.0	?	-4.1%[8.37 µM]	1.65µM*
CCNC(=S)N1CCCC(c2nc3ccc(C)cc3[nH]2)C1 (stereo unspecified)	29.3	22.9	9.3	30.6%	?	-11.4%
CC(=O)c1c(C)[nH]c(C(=O)NCCc2ccc(Cl)cc2)c1C	36.1	-17.1	15.6*	1.9%	-14.6%	0.0%
Cc1ccc2nc(/C(C#N)=C/c3ccc(-c4ccc(F)cc4F)o3)[nH]c2c1	/	-22.1	/	/	/	/
COc1cc(Nc2nc3c(S(=O)(=O)c4ccc(C)c(C)c4)nnn3c3ccsc23)cc(OC)c1	/	-31.5	/	/	/	/
Cc1cc(C)cc(Oc2coc3cc(O)ccc3c2=O)c1	/	29.0	5.3	?	4.7%	20.7%
COc1cccc(/C=C/c2ccc3cccc(O)c3n2)c1OC	127.5*	2.3	57.8*	?	10µM*	/
Cc1cc2c(nn1)CCc1nonc1-2	-9.4	42.0	-3.9	/	0.3%	3.7%
CNC(=O)c1cc2c(ccc3ccccc32)o1	81.5*	136.5	32.5*	-18.5%	12.2%	41.9%
O=C(Nc1ccc2c(c1)CCCN2C(=O)c1ccccc1)c1ccccc1	54.1*	-19.3	22.0*	?	?	?
CCOc1ccc2nc(N3CCC(C(=O)NCCCN4CCOCC4)CC3)sc2c1	55.6*	37.3	37.2*	8.0%	?	51.9%
O=C(Nc1cccc2ncccc12)c1ccc(OCc2ccccc2)cc1	5.3	?	-6.3	227.2%	15.8µM*	-31.5%[1.15 µM]
CN1C2CCC1CC(NS(=O)(=O)c1ccc(C#N)cc1)C2 (stereo unspecified)	-5.2	7.2	-0.6	30.8%	1.0%	66.3%
COc1cccc(C(=O)Nc2ccc3c(c2)C(=O)N(CC2CCCO2)C3=O)c1 (stereo unspecified)	55.3*	?	44.4*	-16.3%	-15.6%	?
CC(C)C(NC(=O)CSc1ccc(Cl)cc1)C(C)C	-2.9	-33.1	-9.5	?	5.8%	/
Clc1ccc(CSc2ncccn2)cc1	42.5*	-21.8	31.7*	/	10.9%	64.5%
O=C(NC1CCCCC1)c1cc(-c2ccccc2O)on1	109.3*	15.1	27.2*	103.2%	-2.2%	-37.8%
Cc1ccc(SC[C@H](c2ccccc2)N2CCN(C)CCC2=O)cc1	97.3*	9.5	43.9*	43.9%	12.7%	36.4%
Cc1c(C(=O)Nc2ccc(F)cc2)nnn1-c1cccc(C(F)(F)F)c1	48.5*	-87.8*	47.0*	2.6%	?	30.8%
CCOC(=O)N(C)C[C@H]1OCc2cn(nn2)CCCC(=O)N([C@@H](C)CO)C[C@@H]1C	/	-2.4	/	/	/	/
CCOC(=O)c1c(C)[nH]c2cc(Br)c(O)cc12	65.5*	135.3	38.1*	/	?	/
Cc1ccc(-n2ncc3c(N(C)Cc4ccccc4)ncnc32)cc1	/	-35.8	/	/	/	/
Cc1ccc(-n2nc(C)c3c(C(F)(F)F)cc(-c4cccnc4)nc32)cc1Cl	/	-2.3	/	/	/	/
COc1ccc(-n2c(C)cc(/C=C3\C(=O)NN(c4ccccc4)C3=O)c2C)cc1	50.0*	60.1	39.1*	35.2%	-2.5%	-3.8%
